Assay results as given in PubChem BioAssay (NCATS).
Records with an inconclusive call do not appear. A call without a number means that no potency is given here. A number with no mark means an inactive call. Calls of active or inactive are those of the source. Calls come from the whole dose curve; as a rule, active = well fitted inhibition curve with a large enough effect; inconclusive = small, poorly fitted or top-dose-only effect; inactive = flat fitted curve, though single readings scatter.

Target: Glutathione peroxidase 1 (Homo sapiens) (UniProt P07203)
Assay: Primary qHTS Assay for Inhibitors of Recombinant Selenoprotein Glutathione Peroxidase 1 (GPX1) (AID 1845191); note: nearly all actives have a fitted effect of over 65% in size
Settings: recombinant GPX1, GR-coupled NADPH fluorescence, 15 min; series mostly up to 48.8 µM; activity, negative = inhibition: at the top concentration
How it was run: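 GPX1 10 nM, GR 100 nM, GSH 1 mM, NADPH 0.5 mM, CHP 0.5 mM (final). 30-min cpd preincubation, RT. Ex340/Em450 read t=0, t=15 min.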
Potency is the fitted concentration of half-maximal effect.

Glutathione peroxidase 1 (Homo sapiens), sequence (P07203 whole entry, looked up): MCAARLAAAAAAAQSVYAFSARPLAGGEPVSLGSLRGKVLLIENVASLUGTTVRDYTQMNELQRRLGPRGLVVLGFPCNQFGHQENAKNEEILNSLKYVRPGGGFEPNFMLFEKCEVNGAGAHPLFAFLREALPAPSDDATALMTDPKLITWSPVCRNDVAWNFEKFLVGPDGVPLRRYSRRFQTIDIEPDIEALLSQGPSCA

SMILES | outcome | activity, negative = inhibition | Potency
CC1CCc2c(sc3nc(-c4cc5ccccc5oc4=O)nc(Cl)c23)C1 (stereo not given) | inactive | – | –
CCn1c(-c2nc3cc(C(=O)N4CCC[C@@H](N)C4)cc(OC)c3n2C)cc2ccccc21 | inactive | – | –
Cn1c(/C=C/C(=O)NO)ccc1/C=C/C(=O)c1cccc(F)c1 | inactive | – | –
CCc1c(C(=O)Nc2cc(S(=O)(=O)N(CC)CC)ccc2O)[nH]c(C)c1C(C)=O | – | -26.4% | –
O=C(N[C@H]1CCS[C@H]2CCC[C@@H](C(=O)O)N2C1=O)[C@@H](S)Cc1ccccc1 | – | – | 10.1 µM (active)
CCN(C(=O)CO)[C@H]1CN(C(=Nc2cccc(OC(F)F)c2)NC#N)N=C1c1ccc(Cl)c(Cl)c1 | – | -21.8% | –
O=C1NC(=O)/C(=C/c2ccc3c(c2)OCO3)S1 | – | -14% | –
O=C(NCC(=O)N1CCCCC1)Nc1ccc2nnsc2c1 | inactive | – | –
Cc1cc(Nc2cccc(C(F)(F)F)c2)nc2ccc(NC(=O)c3ccc(=O)[nH]c3)cc12 | inactive | – | –
N=c1sc2c(n1CC(=O)c1ccc([N+](=O)[O-])cc1)CCCC2 | inactive | – | –
CCC(Sc1nnc2c(n1)[nH]c1ccccc12)C(=O)N1c2ccccc2Sc2ccccc21 (stereo not given) | – | 3.54% | –
Cc1c(C(=O)Nc2cccc(-c3nc4ccccc4s3)c2)oc2ccc(F)cc12 | inactive | – | –
CN1CCN(C(c2ccc(F)cc2)c2sc3nc(-c4ccco4)nn3c2O)CC1 (stereo not given) | inactive | – | –
CC(c1ccc(-c2ccc(CC(=O)O)cn2)cc1)N1CCCCC1 (stereo not given) | inactive | – | –
Oc1c(C(c2ccccc2)N2CCOCC2)sc2nc(-c3ccco3)nn12 (stereo not given) | inactive | – | –
Fc1ccc(N2CCN(c3nc4ccccc4c4nc(-c5cccnc5)nn34)CC2)cc1 | inactive | – | –
Cc1nc2c(c(C)c1CCC(=O)N1CCN(c3ccccc3)CC1)c(=O)n(C)c(=O)n2C | inactive | – | –
O=C(O)c1ccnc2cc(C(OCCCN3CCCCC3)c3ccccc3Cl)[nH]c12 (stereo not given) | – | -5.04% | –
Nc1nc(CC(=O)Nc2ccc(CCNC[C@H](O)c3ccccc3)cc2)cs1 | – | – | inactive
O=C(Cn1c(=O)oc2cc(S(=O)(=O)N3CCCCC3)ccc21)NCc1ccc(Cl)cc1 | inactive | – | –

SMILES | outcome | activity, negative = inhibition | Potency
Cn1cc(CN2CCN(C(c3ccccc3)c3ccccc3)CC2)cc1C#N | – | -6.26% | –
O=[N+]([O-])c1ccc(Nc2nc(N3CCOCC3)nc(N3CCOCC3)n2)cc1 | inactive | – | –
Cc1cc(C)n(CCc2nc3c4ccccc4nc(N4CCN(c5cccc(C)c5C)CC4)n3n2)n1 | inactive | – | –
O=C(c1cccc(Br)c1)N1CCC(N2CCCC2)CC1 | – | -9.02% | –
C[C@]12C=CC(=O)C=C1CC[C@@H]1[C@@H]2[C@@H](O)C[C@@]2(C)[C@H]1CC[C@]2(O)C(=O)COC(=O)c1cccc(S(=O)(=O)O)c1 | – | -1.49% | –
CC[C@@]1(O)CC2CN(CCc3c([nH]c4ccccc34)[C@](C(=O)OC)(c3cc4c(cc3OC)N(C)C3[C@@](O)(C(N)=O)[C@H](O)[C@]5(CC)C=CCN6CC[C@@]43[C@@H]65)C2)C1 (stereo not given in full) | – | -3.82% | –
CCOC(=O)[C@H](C)C[C@@H](Cc1ccc(-c2ccccc2)cc1)NC(=O)CCC(=O)O | – | -14.5% | –
N#Cc1ccc(-c2csc(NN=C3CCCC3)n2)cc1 | – | -16.3% | –
COc1ccc(OC)c(N2C(=O)C(Cl)=C(N3CCCCC3)C2=O)c1 | – | -1.17% | –
C/C=C(\C)C(=O)O | inactive | – | –
Nc1nc(NCc2ccccc2)c2[nH]cnc2n1 | – | -4.17% | –
CCCCCCCCCC(=O)OCCN1CCN(CC/C=C2\c3ccccc3Sc3ccc(C(F)(F)F)cc32)CC1 | – | -26% | –
Cc1cccc(N2C(=O)N(Cc3ccc(C(C)(C)C)cc3)c3ccccc3S2(=O)=O)c1 | inactive | – | –
CC[C@H](C)C1NC(=O)[C@H](Cc2ccc(O)cc2)NC(=O)[C@@H](N)CSSC[C@@H](C(=O)N2CCC[C@H]2C(=O)N[C@@H](CC(C)C)C(=O)NCC(N)=O)NC(=O)[C@H](CC(N)=O)NC(=O)[C@H](CCC(N)=O)NC1=O (stereo not given in full) | – | -18.5% | –
O=C(O)CCN(O)C(=O)CCCCCCCCC1CC1 | – | -5.84% | –
Clc1ccc(-c2csc(NN=C3CCCC3)n2)cc1 | inactive | – | –
CC(C)CCC[C@@H](C)[C@H]1CC[C@H]2[C@@H]3CC[C@H]4C[C@@H](O)CC[C@]4(C)[C@@H]3CC[C@]12C | – | -4.4% [at 27.7 µM] | –
O=C(O)C1CCc2cc(C3CCCCC3)c(Cl)cc21 (stereo not given) | inactive | – | –
CC(C)(O)CNc1ncc(-c2ccnc(Nc3ccnc(Cl)c3)n2)c(CC2CC2)n1 | inactive | – | –
Oc1c(Br)cc(Br)cc1CNC1CCC(O)CC1 (stereo not given) | – | -14.5% | –
